Inconclusive results are not listed. Entries that show only a call come without a potency. Activity calls are given as the source filed them. The call rests on the fitted dose curve; in most records, active means well fitted activation curve with a large enough effect; inconclusive means small, poorly fitted or top-dose-only effect; inactive means no such curve, though single readings can be large or run the other way.
Experiment: qHTS Assay for Identifying a Potential Treatment of Ataxia-Telangiectasia: Hit Validation;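 further: phospho-KAP1 level by AlphaLISA as a proxy for ATM-like kinase activity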
Details: Ataxia-telangiectasia cell-based hit validation qHTS, in ATM-null A-T patient fibroblasts; series mostly up to 76.9 µM
How it was run: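 KAP-1 phosphorylation was read by AlphaLISA as a measure of ATM-like activity in ATM-null F2112 fibroblasts. Compounds spanned up to 76.7 uM final, with 60 min exposure at 37C and a 6 hr detection incubation at 25C.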
Potency means the concentration at half of the fitted maximal effect.

Structure (SMILES)	Potency
CCCc1nn(C)c(C(=O)Nc2ccc(C(C)(C)C)cc2)c1Cl	inactive
Cc1ccc(NC(=O)CSc2nnc([C@H](C)NC(=O)OC(C)(C)C)o2)c(C)c1	26 µM (active)
O=C(O)CCCN1C(=O)/C(=C/C=C/c2ccco2)SC1=S	inactive
CC(C)OP(=O)(OC(C)C)C(O)c1ccc(N(C)C)cc1 (stereo unspecified)	inactive
O=C(NC12CC3CC(CC(C3)C1)C2)c1cccc(OC(F)F)c1	inactive
C=Cc1c(C)c2cc3[nH]c(cc4nc(cc5nc(cc1[nH]2)C(C)=C5CCC(=O)O)C(CCC(=O)O)=C4C)c(C)c3C=C	inactive
C/C=C\C=C/C(=O)Nc1cccc(C2=NOC3(C2)C[C@@H](C(N)=O)N(C(=O)COc2ccc(Cl)cc2)C3)c1 (stereo partly specified)	inactive
COc1cc(/C=N/NC(=O)c2c(C)nc3ccc(Cl)cn23)cc(OC)c1OC	inactive
CCC(Oc1ccccc1)C(=O)N(C)CC(=O)N(CC(C)C)c1c(N)n(CC(C)C)c(=O)[nH]c1=O (stereo unspecified)	inactive
Cc1nn(C)c(Cl)c1CN1CCN(C2CCCC2)C(CCO)C1 (stereo unspecified)	inactive
CCC12CN(C(=O)c3ccc([N+](=O)[O-])cc3)CC(CC)(CN(C(=O)c3ccc([N+](=O)[O-])cc3)C1)C2=O	inactive
CCC(=O)Nc1ccc(S(=O)(=O)c2ccc(NC(=O)CC)cc2)cc1	inactive
COc1ccccc1S(=O)(=O)Nc1ccc(-c2nnc3n2CCCCC3)cc1	inactive
Nc1ccc2ncccc2c1	inactive
CCCCN(c1nc2ccccc2nc1Cl)S(=O)(=O)c1ccc(C)cc1	26 µM (active)
COc1cccc(C(=O)NOCc2ccc(C)cc2)c1OC	inactive
COC(=O)c1ccc2[nH]c3cccc(/C(=C/c4ccccc4)c4ccccc4)c3c2c1	inactive
CCn1c(SCc2cccc(F)c2)nnc1-c1ccncc1	inactive

Structure (SMILES)	Potency
CC(NC(=O)COC(=O)/C=C/c1ccc(Cl)cc1)c1ccccc1 (stereo unspecified)	inactive
O=C(O)CCCC(=O)N1N=C(c2ccccc2)CC1c1cccs1 (stereo unspecified)	inactive
CC(C)c1ccc(C(C(=O)NC2CCCCC2)N(C(=O)c2ccccn2)c2cccnc2)cc1 (stereo unspecified)	inactive
COc1cccc(CNC(=O)C(CC(C)C)NC(=O)c2ccccc2C)c1 (stereo unspecified)	inactive
CC1(C)CC2(CCO1)OC(=O)CC2C(=O)Nc1c(Cl)cccc1Cl (stereo unspecified)	inactive
COc1ccc2c(c1)cc(C(=O)N[C@H](C(=O)N1CCC(C(=O)O)CC1)C(C)C)n2C	inactive
C=CCSc1nc2ccccc2n1C(=O)/C=C/c1cc(OC)c(OC)c(OC)c1	26 µM (active)
CC(C)(CN1CCN(c2ccccc2)CC1)NS(=O)(=O)c1ccccc1	inactive
CC(C)(C)NC(=O)c1cccc2c1-c1ccccc1C2=O	inactive
CCOC(=O)C1=C(O)C(=O)N(Cc2ccccc2)C1	inactive
Cc1ccc2c(c1)C(=O)CC(O)(C(F)(F)F)O2 (stereo unspecified)	inactive
CCN(c1ccccc1)S(=O)(=O)c1ccc(Cl)c(C(=O)N(CC2CCCO2)C2CCS(=O)(=O)C2)c1 (stereo unspecified)	inactive
COc1ccc(Cl)cc1NC(=O)C[n+]1cccc(C)c1	inactive
O=C(CN1CCN(Cc2ccccc2)CC1)Nc1ccc(Cl)cc1	inactive
COc1ccccc1N1CCN(C(=O)c2cc(=O)c3c(C)cc(C)cc3o2)CC1	inactive
CCN(CC)S(=O)(=O)c1ccc(Cl)c(NC(=O)CCCCl)c1	inactive
CN(Cc1ccccc1)C(=O)c1cccc(N2C(=O)C3CC=CCC3C2=O)c1 (stereo unspecified)	inactive
C[C@H](NC(=O)OC(C)(C)C)C(=O)NCC1CCC(C(=O)N[C@@H](Cc2ccccc2)C(=O)O)CC1 (stereo partly specified)	inactive
